# Reference: the supplement of paper PMC8975748
# Counter-ions that a name gives are not always drawn.
# Test system: Saccharomyces cerevisiae BY4741 SeMeCo community
# Experiment: z-score of subpopulation abundance vs DMSO median, subpopulation auxotrophic for HLM; higher = larger share of this subpopulation than in DMSO controls
# Conditions: 10 µM; 24 h; SM minimal medium; subpopulation (auxotrophy): HLM
# Procedure: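 Fluorescent four-plasmid SeMeCo (self-establishing metabolically cooperating S. cerevisiae BY4741 community; plasmids pH-mRuby2, pL-mWasabi, pU-eCFP, pM-TagRFP657) was grown 24 h in minimal SM medium with each Selleck FDA-approved drug at 10 µM in 384-well plates. Cells were fixed and imaged by high-content confocal microscopy. For each auxotrophic subpopulation (and the prototroph), a z-score gives the deviation from the DMSO vehicle-control population median.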
row,SMILES,z-score of subpopulation abundance
1,NC(=O)CN1CCCC1=O [Piracetam],1.38
2,CN(C)[C@@H]1C(=O)C(C(N)=O)=C(O)[C@@]2(O)C(=O)C3=C(O)c4c(O)cccc4[C@@](C)(O)[C@H]3[C@H](O)[C@@H]12 [Oxytetracycline (Terramycin)],2.78
3,C#C[C@]1(O)C=C[C@H]2[C@@H]3CCC4=CC(=O)CC[C@@H]4[C@H]3CC[C@@]21CC [Gestodene],-0.9
4,CC[C@@H](C(N)=O)N1CCCC1=O [Levetiracetam],0.21
5,C[C@@H]1CC[C@H]2[C@@H](C)C(=O)O[C@@H]3O[C@@]4(C)CC[C@@H]1[C@]32OO4 [Artemisinin],-0.69
6,Cc1cc(O)ccc1Cl [Chlorocresol],-0.58
7,Oc1cccc2cccnc12 [8-Hydroxyquinoline],-0.08
8,CC[C@H]1[C@@H]2C[C@H]3[C@@H]4N(C)c5ccccc5[C@]45C[C@@H]([C@@H]2[C@H]5O)N3[C@@H]1O [Ajmaline],-0.46
9,CN[C@@H]1[C@@H](O)[C@@H](O[C@@H]2[C@@H](O)[C@H](O[C@H]3O[C@H]([C@@H](C)O)[C@@H](O)[C@H](O)[C@H]3N)[C@@H](N)C[C@H]2N)OC[C@]1(C)O [Geneticin (G418 Sulfate)],-0.13
10,CC(=O)O[C@H]1C[C@@H]2CC[C@@H]3[C@H](CC[C@@]4(C)[C@H]3C[C@H]([N+]3(C)CCCCC3)[C@@H]4OC(C)=O)[C@@]2(C)C[C@@H]1[N+]1(C)CCCCC1 [Pancuronium dibromide],-0.05
11,CN1c2ccccc2C(NCCCCCCC(=O)O)c2ccc(Cl)cc2S1(=O)=O (stereo not given) [Tianeptine sodium],-0.48
12,C=C(C)[C@H]1Cc2c(ccc3c2O[C@@H]2COc4cc(OC)c(OC)cc4[C@@H]2C3=O)O1 [Rotenone (Barbasco)],0.69
13,O=[N+]([O-])C(Br)(CO)CO [Bronopol],-0.88
14,O=C(O[C@H]1C[N+]2(CCCOc3ccccc3)CCC1CC2)C(O)(c1cccs1)c1cccs1 [Aclidinium Bromide],-0.51
15,CC(C)(O)C(Cl)(Cl)Cl [Chlorobutanol],-0.04
16,CCN(CC)CCOC(=O)C(O)(c1ccccc1)c1ccccc1 [Benactyzine hydrochloride],0.1
17,CCN(C)C(=O)Oc1cccc([C@H](C)N(C)C)c1 [Rivastigmine],-0.03
18,C[N+]12CCC(CC1)C(OC(=O)C(O)(c1ccccc1)c1ccccc1)C2 (stereo not given) [Clidinium Bromide],-0.26
19,CCC1=C[C@H]2CN3CCc4c([nH]c5ccccc45)[C@](C(=O)OC)(C2)[C@H]13 [Catharanthine],-0.68
20,C=C[C@H]1CN2CC[C@H]1C[C@H]2[C@H](O)c1ccnc2ccccc12 [Cinchonidine],-0.4

row,SMILES,z-score of subpopulation abundance
1,COc1ccc2c(c1)[C@]13CCCC[C@@H]1[C@H](C2)N(C)CC3 [Dextromethorphan hydrobromide hydrate],0.03
2,C[N+](C)(C)CCCCCCCCCC[N+](C)(C)C [Decamethonium Bromide],-0.27
3,CCCCCCCCCCCCCCCC[n+]1ccccc1 [Cetylpyridinium Chloride],67.8
4,"NCC(O)c1ccc(O)cc1 (racemic) [(+,-)-Octopamine HCl]",-0.75
5,CCOC(=O)Nc1ccc(NCc2ccc(F)cc2)cc1N [Retigabine],0.18
6,CN1[C@@H]2CC[C@H]1C[C@@H](OC(=O)C(CO)c1ccccc1)C2 (stereo not given in full) [Atropine sulfate monohydrate],-0.94
7,N#Cc1nn(-c2c(Cl)cc(C(F)(F)F)cc2Cl)c(N)c1[S+]([O-])C(F)(F)F (stereo not given) [Fipronil],0
8,CN1[C@@H]2CC[C@H]1C[C@@H](OC(=O)[C@H](CO)c1ccccc1)C2 [Hyoscyamine],0.11
9,CN1C(=O)COc2c(C(=O)NC3CN4CCC3CC4)cc(Cl)cc21 (stereo not given) [Azasetron HCl],1.29
10,COc1ccc2[nH]cc(CCN)c2c1 [5-Methoxytryptamine],0.21
11,CC[C@H]1CN2CC[C@]3(C(=O)Nc4ccccc43)[C@@H]2C[C@@H]1/C(=C\OC)C(=O)OC [Rhynchophylline],1.16
12,CN(C)C(=O)Oc1ccc[n+](C)c1 [Pyridostigmine Bromide],0.28
13,C[N+]1(C)[C@@H]2C[C@@H](OC(=O)[C@H](CO)c3ccccc3)C[C@H]1[C@@H]1O[C@@H]12 [Methscopolamine],0.13
14,Cn1cc(C2=C(c3cn(C4CCN(Cc5ccccn5)CC4)c4ccccc34)C(=O)NC2=O)c2ccccc21,-1.27
15,CN[C@@H]1[C@@H](O)[C@@H](O[C@@H]2[C@@H](O)[C@H](O[C@H]3O[C@H](CN)CC[C@H]3N)[C@@H](N)C[C@H]2N)OC[C@]1(C)O.CN[C@@H]1[C@@H](O)[C@@H](O[C@@H]2[C@@H](O)[C@H](O[C@H]3O[C@H]([C@@H](C)N)CC[C@H]3N)[C@@H](N)C[C@H]2N)OC[C@]1(C)O.CN[C@@H]1[C@@H](O)[C@@H](O[C@@H]2[C@@H](O)[C@H](O[C@H]3O[C@H]([C@@H](C)NC)CC[C@H]3N)[C@@H](N)C[C@H]2N)OC[C@]1(C)O [Gentamicin Sulfate],0.75
16,NCCc1c[nH]c2ccc(O)cc12 [Serotonin HCl],-0.77
17,C[C@H]1O[C@H](O[C@H]2[C@H](O)[C@@H](O)[C@@H](O)[C@H](O)[C@@H]2O)[C@@H](N)C[C@@H]1NC(=N)C(=O)O [Kasugamycin hydrochloride],-0.54
18,Cc1cc(C(C#N)c2ccc(Cl)cc2)c(Cl)cc1NC(=O)c1cc(I)cc(I)c1O (stereo not given) [Closantel],-0.4
19,COc1ccc(C=O)cc1 [p-Anisaldehyde],-0.78
20,CNC1CC(N)C(O)C(OC2OC(CO)C(O)C3OC4(OC(C(N)CO)C(O)C(O)C4O)OC23)C1O (stereo not given) [Hygromycin B],-0.02
